Sampled rows, rich in hits. Any-hit rate of the full collection: about 1.1%.
NR5A2 inv ag: suppresses constitutive activity of human LRH-1; hit rate 0.13% among 360,000; HEK293T StAR-luciferase reporter, LRH-1 transfected, 24 h; inhibition, % at 3.6 µM;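 active means inhibition above the mean inhibition of all tested compounds plus 3 SD, cut at about 73% in these data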
COUP-TFII inh: NR2F2 (human) inhibition, primary screen. HEK293T NGFI-A luciferase reporter, luminescence. P24468. hit rate 0.7% among 370,000. AID 686940. inhibition, % at 8.6 µM;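 active means inhibition above a per-plate cutoff, mean inhibition of test wells between control levels plus 3 SD, cut at about 38% in these data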;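 further: cells cotransfected with COUP-TFII expression vector driving the NGFI-A reporter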
SRC2 inh: inhibits human steroid receptor coactivator 2 | inhibition, % at 9 µM | Q15596 | hit rate 0.17% among 370,000 | HEK293 GAL4-SRC2 luciferase reporter, luminescence;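 active means inhibition above the mean inhibition of all tested compounds plus 3 SD, set per campaign, cut at about 52% in these data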
SRC1 inh: human NCOA1 inhibition; Q15788; HEK293 GAL4-SRC1 luciferase reporter, luminescence; inhibition, % at 3.6 µM; hit rate 0.12% among 360,000; AID 588354;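 active means inhibition above the campaign mean plus 3 SD, with each screening campaign given its own cutoff, cut at about 60% in these data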
SRC3 inh: inhibits human SRC3 coactivator; HEK293 GAL4-SRC3 luciferase reporter, luminescence; inhibition, % at 3.6 µM; hit rate 0.17% among 360,000; Q9Y6Q9;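 active means inhibition above a per-campaign cutoff, the mean of all compounds plus 3 SD, cut at about 60% in these data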;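 further: higher means less SRC3-driven luciferase light from the GAL4 reporter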
GalR3 antag: antagonists of human GalR3; O60755; HEK293 GalR3-CNG cAMP membrane potential fluorescence; galR3 body fused to GalR1 C-terminus; inhibition, % at 3 µM; hit rate 0.44% among 360,000;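 active means inhibition above the screen-wide average plus 3 SD, cut at about 13% in these data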;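 further: forskolin and galanin both at EC90 stimulate the cells; cAMP rise reported by CNG channel membrane potential dye signal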
Hits are given with their value; . = inactive; / = not tested or not shown.

SMILES	NR5A2 inv ag	COUP-TFII inh	SRC2 inh	SRC1 inh	SRC3 inh	GalR3 antag
CCCCC(=O)NC(c1ccc(C(C)C)cc1)c1ccc2cccnc2c1O (stereo unspecified)	.	.	.	.	68	.
COC[C@@H]1CCCN1c1ccc2c(c1)O[C@H]1CCN(C1)S2(=O)=O	/	.	.	/	/	/
O=C1/C(=C/c2cccnc2)CCC/C1=C\c1cccnc1	/	90.7	73.7	/	/	.
CCOc1ccccc1N1CCN(Cc2cccc(OC)c2O)CC1	.	.	.	.	.	.
CCN(CC)CCOC(=O)/C=C/c1ccccc1	.	.	.	.	.	.
Oc1ccc(C2C=C(c3ccc(F)cc3)Nc3ncnn32)cc1 (stereo unspecified)	.	.	.	66	.	.
C/C(=N\Nc1ncnc2sc(C)c(C)c12)c1ccccn1	.	.	.	.	81	.
CC(C)(C)OC(=O)n1cc(-c2ccccc2)c2c(-c3ccccc3)c(O)ccc21	/	.	.	/	/	/
O=C(Nc1cccc(S(=O)(=O)Nc2ccc(Cl)cc2)c1)c1ccc(Cl)nc1	.	82	.	.	.	73
O=C(O)CCSc1ncnc2sc(-c3ccccc3)cc12	.	.	80.6	.	.	.
CS/C(=C\[N+](=O)[O-])Nc1ccc(OC(F)(F)F)cc1	79.7	.	.	.	.	.
O=C(Nc1cccc(F)c1)O[C@@H]1CC[C@@]23CCCN2C(=O)CCC[C@H]3C1	/	.	/	/	/	/
CCN1C(=O)[C@H]2[C@@H](c3ccc(C)cc3)N[C@]3(CCCN(Cc4ccco4)C3=O)[C@H]2C1=O	.	.	.	.	.	.
COc1ccc2[nH]c3c(c2c1)CC(C)NC3=O (stereo unspecified)	.	.	.	66.3	.	.
C[C@H](O)[C@@H]1CN2CCc3c([nH]c4c(-c5ccccc5)cccc34)[C@@H]2C[C@@H]1N(C)C(=O)Nc1ccccc1	/	.	.	/	/	.
O=C(/C=C/c1cn(-c2ccccc2)nc1-c1cccnc1)c1ccco1	.	.	64	.	.	.
N#Cc1cccc(NC(=O)O[C@@H]2CC[C@@]34CCCN3C(=O)CCC[C@H]4C2)c1	/	.	/	/	/	/
CC(NC(=O)c1ccco1)C(=O)N1CCN(c2cccc(Cl)c2)CC1 (stereo unspecified)	.	.	.	.	.	.
COc1ccc(-c2csc(NC(=O)c3ccccc3F)n2)cc1	.	.	.	.	.	.
Cc1nnsc1C(=O)N/N=C/c1ccc2ccccc2c1O	.	.	.	81	84	.
O=C(N/N=C/c1sc(N2CCOCC2)nc1-c1ccccc1)c1ccc(O)cc1	.	.	.	.	.	.
COc1ccc(C(=O)NCC(=O)OCc2c(Cl)cccc2Cl)cc1OC	.	.	.	.	65.8	.
c1csc(C2=Nn3c(nnc3-c3ccncc3)SC2)c1	.	.	.	65	.	.
Cc1ccc(C(C)C)c(OCc2ccc(C(=O)N/N=C/c3ccc(O)cc3O)cc2)c1	.	.	64	67	70	23
COc1cccc(/C=C2\SC(=S)N(CCC(=O)N3CCCCC3CCO)C2=O)c1 (stereo unspecified)	.	.	.	.	.	.
SMILES	NR5A2 inv ag	COUP-TFII inh	SRC2 inh	SRC1 inh	SRC3 inh	GalR3 antag
COc1ccc(/C=C2\CC3(OC(=O)c4ccco4)CCCN2C3)cc1 (stereo unspecified)	/	.	.	/	/	/
CN(c1ccccc1)S(=O)(=O)c1ccc(NC(=O)c2nc(S(C)(=O)=O)ncc2Cl)cc1	.	.	56	.	.	.
COc1cccc(CO[C@H]2C=C[C@@H](c3ccccc3)O[C@@H]2COC(C)=O)c1	/	.	.	/	/	/
CCCCNC(=O)O[C@H]1CC[C@@]23CCCN2C(=O)CCC[C@H]3[C@H]1CCC	/	.	/	/	/	/
Cc1cc(C)c2cc(CN(Cc3ccco3)C(=O)NCc3ccccc3)c(=O)[nH]c2c1	.	.	.	.	.	14
CCC1C/C(=C\c2cccnc2)C(=O)/C(=C/c2cccnc2)C1 (stereo unspecified)	.	91.4	91.9	.	.	.
Cc1cccc(-n2c(CNC(=O)c3ccccc3)nnc2SCC(=O)Nc2nccs2)c1	85	.	.	.	.	/
CSCCC(Nc1ncnc2ccc(Br)cc12)C(=O)O (stereo unspecified)	.	.	.	.	.	.
CC(C)[C@H](NC(=O)c1ccc(Cl)cc1Cl)C(=O)N1CCC[C@H]1C(=O)NCCc1ccccc1Cl	/	.	.	/	/	.
Cc1ccc(-c2nc(CSCC(=O)N3CCN(c4ccccn4)CC3)c(C)o2)cc1	.	47	.	.	.	.
Cn1c(Cc2cccs2)nnc1SCC(=O)Nc1ccc2c(c1)OCCO2	/	.	.	/	/	/
COc1cc(C2c3cc4c(cc3C(OC3OC5COC(c6cccs6)OC5C(O)C3O)C3COC(=O)C23)OCO4)cc(OC)c1O (stereo unspecified)	.	.	.	81	77	.
CC(=O)NC(c1ccc(C(C)C)cc1)c1ccc2cccnc2c1O (stereo unspecified)	90	.	.	68	82	.
c1ccc(-c2nnc(-c3ccccn3)nc2NC2CCCCC2)cc1	.	.	.	.	78.2	.
CC(=O)c1cc(-c2ccc3[nH]ccc3c2)c(=O)n2c1CCC2	/	.	.	/	/	/
CSc1nc(N)nc2c1ncn2CC(=O)N1CCN(Cc2c(C)cc(C)cc2C)CC1	.	51	.	.	.	.
CCCC(=O)N1CCN(c2ccc(NC(=O)c3cc4ccccc4o3)cc2Cl)CC1	.	.	.	.	76	.
CCN1CCN(Cc2ccc(NC(=O)c3ccc(C)c(NC(=O)c4ccc5n[nH]nc5c4)c3)cc2C(F)(F)F)CC1	.	.	.	.	.	.
Cc1ccc(NC(=O)CCCOc2ccccc2)cc1S(=O)(=O)N1CCOCC1	.	.	.	.	.	.
O=C(N/N=C/c1c(O)ccc2ccccc12)c1cccc(C(F)(F)F)c1	.	.	.	70.2	73.9	.
COc1ccc(-c2nc(CN3CCN(c4ccccc4OC)CC3)c(C)o2)cc1	.	.	.	.	.	.
C[C@H]1[C@H](c2ccccc2)OC(O)([C@H](Cc2ccccc2)NC(=O)OC(C)(C)C)CN1C (stereo partly specified)	/	.	/	/	/	/
O=C1CCCN2N=C(SCC(=O)Nc3cccc(Cl)c3)SC2=N1	.	.	.	.	.	.
COC(=O)c1ccccc1NC1=C/C(=N\S(=O)(=O)c2cccs2)c2ccccc2C1=O	.	.	.	.	.	.
CCc1ccc(S(=O)(=O)/N=C2/C=C(Sc3ncn[nH]3)C(=O)c3ccccc32)cc1	95	/	/	83	88	/
COc1c(O)cc2c(c1O)[C@@H]1O[C@H](CO)[C@@H](O)[C@H](O)C1OC2=O (stereo partly specified)	.	.	.	.	.	12.8
COc1ccc(CC(=O)Nc2cccc(-c3nnc(-c4ccccc4)o3)c2)cc1OC	.	.	61	.	.	.
C[C@H]1[C@@H](OC(=O)Nc2ccc(Cl)cc2)CC[C@@]23CCCN2C(=O)CCC[C@@H]13	/	.	/	/	/	/
COC(=O)C[C@@H]1CC[C@H]2[C@H](COc3ccc(NC(=O)Nc4ccc(C#N)cc4)cc3C(=O)N2C)O1	/	.	.	/	/	/

High-throughput results: PubChem BioAssay, The Scripps Research Institute Molecular Screening Center
